Our source for the inhibition values is PubChem BioAssay AID1210 (NMMLSC, 2008).

The source made the active and inactive calls.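 How the source made its calls: active means blocks over 70% of labeled estradiol binding at 10 µM, or over a set limit at 100 nM; inactive means the rest.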

This assay concerns the target Estrogen receptor beta (Homo sapiens) (UniProt Q92731). In words: ERbeta ligand binders by competition, primary screen, cell-based, Cos7 ERbeta-GFP, flow cytometry (AID 1210).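 Further: 0% = DMSO vehicle wells and 100% = complete loss of labeled estradiol signal.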 The settings on record: fluorescent estrogen binding, stronger effect = higher value.
Setting [1] is: ligand binding inhibition, at 0.1 µM.

Estrogen receptor beta (Homo sapiens), sequence (Q92731 whole entry, looked up): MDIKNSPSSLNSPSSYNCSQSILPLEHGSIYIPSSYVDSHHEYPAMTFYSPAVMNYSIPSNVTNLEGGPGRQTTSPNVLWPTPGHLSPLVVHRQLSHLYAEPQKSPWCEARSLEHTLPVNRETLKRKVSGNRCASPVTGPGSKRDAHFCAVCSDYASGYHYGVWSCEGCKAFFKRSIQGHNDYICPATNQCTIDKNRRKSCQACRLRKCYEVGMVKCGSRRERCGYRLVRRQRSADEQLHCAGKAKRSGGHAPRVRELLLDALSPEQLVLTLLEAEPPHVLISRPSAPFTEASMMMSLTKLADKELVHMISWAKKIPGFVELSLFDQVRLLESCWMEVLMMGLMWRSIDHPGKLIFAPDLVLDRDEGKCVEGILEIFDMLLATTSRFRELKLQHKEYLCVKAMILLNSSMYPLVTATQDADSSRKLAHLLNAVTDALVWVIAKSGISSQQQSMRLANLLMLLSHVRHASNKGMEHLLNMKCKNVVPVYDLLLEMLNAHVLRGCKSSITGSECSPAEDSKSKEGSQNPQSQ

In general, inhibition refers to how much of the control response was suppressed. Take `COc1cc2c(cc1OC)C(Cc1ccc(O)cc1)N(C)CC2` (stereo unspecified): the inhibition is, setting by setting: (at 10 µM) 56% (inactive); under setting [1], 6%.

As to `Cc1cc(C2(c3ccc(O)c(C)c3)OC(=O)c3ccccc32)ccc1O`, the inhibition was 73% (active) (at 10 µM) and 29% under setting [1].

Turning to `COc1cc(C(C#N)N2N=C(c3ccccc3)CC2c2ccccc2)ccc1O` (stereo unspecified), the inhibition (at 10 µM) was 54% (inactive) and the inhibition under setting [1] amounted to 5%.

With `Nc1ccc2nc(-c3ccc(Cl)cc3)[nH]c2c1`, the inhibition is, setting by setting: (at 10 µM) 42% (inactive); under setting [1], 16%.

Regarding `COc1ccc2[nH]c3c(c2c1)CCn1c-3nc2ccccc2c1=O`, the inhibition by setting is: (at 10 µM) 16% (inactive); under setting [1], 36%.

Regarding `COc1ccccc1/C=c1\sc2nc(-c3ccco3)nn2c1=O`, the inhibition reads like this: (at 10 µM) 60% (inactive); under setting [1], 21%.

Take `COc1cccc(C(=O)NC2CCN(C(=O)N3c4ccccc4Sc4ccccc43)CC2)c1`: the inhibition runs as follows: (at 10 µM) 43% (inactive); under setting [1], 17%.

Regarding `COc1ccc(C(Nc2ccccn2)c2oc(CO)cc(=O)c2O)cc1` (stereo unspecified), the inhibition runs as follows: (at 10 µM) 75% (active); under setting [1], 40%.

Regarding `O=C(O)c1ccc2c(c1)C1C=CCC1C(c1cc3c(cc1Br)OCO3)N2` (stereo unspecified), the inhibition reads like this: (at 10 µM) 38% (inactive); under setting [1], 6%.

Consider `CC(C)C1Nc2c(O)cc(Cl)c([N+](=O)[O-])c2C2C=CCC21` (stereo unspecified), for which the inhibition is 28% (inactive) (at 10 µM) and 5% under setting [1].

As to `O=C(CSc1nc2c(cnn2-c2ccccc2)c(=O)[nH]1)c1ccc(Cl)cc1`, the inhibition reads like this: (at 10 µM) 39% (inactive); under setting [1], 34%.

As for `Cn1cccc1/C=C1\SC(=O)N(c2ccc(O)cc2)C1=O`, the inhibition reads like this: (at 10 µM) 31% (inactive); under setting [1], 7%.

As to `O=C(Cc1cccs1)Nc1ccc(S(=O)(=O)N2CCCCC2)cc1`, the inhibition by setting is: (at 10 µM) 37% (inactive); under setting [1], 38%.

For the molecule `COC1=C/C(=C/c2c(N)n3cc(C)sc3nc2=O)C=CC1=O`, the inhibition is, setting by setting: (at 10 µM) 62% (inactive); under setting [1], 7%.

Consider `O=S(=O)(NCc1csc(-c2cccnc2)n1)c1cccs1`, for which the inhibition is 34% (inactive) (at 10 µM) and 21% under setting [1].

Take `O=C(c1cccs1)N1N=C(c2ccccc2)CC1c1ccc(O)cc1` (stereo unspecified): the inhibition (at 10 µM) was 69% (inactive) and the inhibition under setting [1] is 23%.

For `COc1ccc(-c2ccc(=O)[nH]n2)cc1`, the inhibition was 0% (inactive) (at 10 µM) and 16% under setting [1].

For `Cc1c(C(=O)OCc2ccccc2)[nH]c2c1C(=O)CC(c1ccco1)C2` (stereo unspecified), the inhibition is, setting by setting: (at 10 µM) 45% (inactive); under setting [1], 17%.

For the molecule `Nc1ccc(-n2cnc3cc([N+](=O)[O-])ccc32)cc1`, the inhibition is 34% (inactive) (at 10 µM) and 12% under setting [1].

In the case of `CCCc1cc(-n2ccnc2)n2c(nc3ccccc32)c1C#N`, the inhibition by setting is: (at 10 µM) 32% (active); under setting [1], 75%.

Turning to `CCc1ccc(-c2nn(-c3ccccc3)cc2CSC(=N)N)cc1`, the inhibition runs as follows: (at 10 µM) 76% (active); under setting [1], 71%.

For the molecule `COc1ccc(-c2nnc(-c3cc4c(ccc5ccccc54)oc3=O)o2)cc1`, the inhibition is, setting by setting: (at 10 µM) 33% (inactive); under setting [1], 6%.

Turning to `O=c1nc2s/c(=C\c3ccco3)c(=O)n2nc1Cc1ccc(F)cc1`, the inhibition is 16% (inactive) (at 10 µM) and 35% under setting [1].

For the molecule `Oc1ccccc1N=Nc1nc(-c2ccccc2)c(-c2ccccc2)[nH]1`, the inhibition was 36% (inactive) (at 10 µM) and 36% under setting [1].

As for `Cc1cc(Cl)ccc1OCC(=O)OC(C)C(=O)N(C)C` (stereo unspecified), the inhibition (at 10 µM) was 35% (inactive) and the inhibition under setting [1] turned out to be 12%.

With `Nc1ccc(-c2cc(-c3ccc(N)cc3)nc(-c3ccccc3)n2)cc1`, the inhibition (at 10 µM) is 43% (inactive) and the inhibition under setting [1] turned out to be 29%.

As to `COC(=O)c1ccc2c(=O)n(CC3CCCO3)c(SCC(=O)Nc3ccccc3Cl)nc2c1` (stereo unspecified), the inhibition is 65% (inactive) (at 10 µM) and 4% under setting [1].

Consider `COc1ccc(C2Nc3ccccc3C(=O)N2c2ccc(Cl)cc2)cc1Cn1cc([N+](=O)[O-])cn1` (stereo unspecified), for which the inhibition (at 10 µM) is 63% (inactive) and the inhibition under setting [1] is 36%.

With `C[C@]12CC[C@@H]3c4ccc(O[C@@H]5O[C@H](C(=O)O)[C@@H](O)[C@H](O)[C@H]5O)cc4CC[C@H]3[C@@H]1C[C@@H](O)[C@@H]2O`, the inhibition is, setting by setting: (at 10 µM) 52% (inactive); under setting [1], 15%.

In the case of `Cc1nnc(NC(=O)CSc2nc3c(c(=O)n2CCc2ccccc2)SC(C)C3)s1` (stereo unspecified), the inhibition is 45% (inactive) (at 10 µM) and 34% under setting [1].

Take `CCN(c1ccccc1)S(=O)(=O)c1ccc2[nH]cc(C(=O)NCCOC)c(=O)c2c1`: the inhibition was 35% (inactive) (at 10 µM) and 30% under setting [1].

On to `C/C(N)=C(/C#N)C(=O)CSc1nnc(Nc2cccc(C)c2C)s1`, for which the inhibition by setting is: (at 10 µM) 39% (inactive); under setting [1], 7%.

Turning to `Cc1ccc(-c2nn(-c3ccccc3)cc2/C=N/NC(=O)c2ccc(Br)o2)cc1`, the inhibition was 38% (inactive) (at 10 µM) and 58% under setting [1].

Turning to `Nc1ccc2nc3n(c(=O)c2c1)CCC3`, the inhibition (at 10 µM) is 49% (inactive) and the inhibition under setting [1] was determined as 9%.

For `Cc1ccc(NC(=O)CN2C(=O)S/C(=C/c3ccc(-c4cc(C(=O)O)ccc4C)o3)C2=O)cc1C`, the inhibition was 36% (inactive) (at 10 µM) and 21% under setting [1].

For `CN(CC(=O)NC(=O)NCc1ccco1)Cc1nc2ccccc2c(=O)[nH]1`, the inhibition is 14% (inactive) (at 10 µM) and 53% under setting [1].

With `Cc1ccc(Oc2cc(N3CCOCC3)nc(-c3ccccc3)n2)cc1`, the inhibition is 35% (inactive) (at 10 µM) and 15% under setting [1].

On to `CCc1cccc2c(C(=O)Cn3nnc(-c4ccc(OC)c(OC)c4)n3)c[nH]c12`, for which the inhibition was 53% (inactive) (at 10 µM) and 52% under setting [1].

As to `COc1cccc(C2Nc3c(F)cc(Br)cc3C3C=CCC32)c1OC` (stereo unspecified), the inhibition was 40% (active) (at 10 µM) and 74% under setting [1].

On to `O=c1[nH]c(N/N=C/c2ccc(O)cc2)nc2ccccc12`, for which the inhibition by setting is: (at 10 µM) 34% (inactive); under setting [1], 13%.

Take `CS(=O)(=O)c1ccc2nc(NC(=O)CCC(=O)c3cccs3)sc2c1`: the inhibition is, setting by setting: (at 10 µM) 62% (inactive); under setting [1], 9%.

Turning to `Cc1occc1C(=O)NCc1cccc(CNC(=O)c2ccoc2C)c1`, the inhibition (at 10 µM) was 2% (inactive) and the inhibition under setting [1] worked out at 10%.

As to `COc1ccc2c(c1OC)C(=O)N1N=C(c3ccc(O)cc3)CC21` (stereo unspecified), the inhibition (at 10 µM) is 21% (inactive) and the inhibition under setting [1] was determined as 39%.
